Structures are written as SMILES. “And” between values parts separate entries of the source, which are not always exact repeats. Identical values can stand only once. Inconclusive results are not listed. A call without a number means that no potency is given here. Values without a mark were called inactive. The source made the active and inactive calls. Calls follow the shape of the dose curve; as a rule, active = well fitted cell-killing curve with a large enough effect in the repeat runs; inconclusive = weak or mixed curves; inactive = flat fitted curve, though single readings scatter.
Potency is read from the fitted curve at half-maximal effect.

This test in a line: qHTS RealTime-Glo MT Cell Viability Assay in HepG2 cells - 32 hour (AID 1224877). Also: nearly all actives have a fitted effect of over 55% in size. The following applies: RealTime-Glo luminescence; series mostly up to 76.8 µM; activity change, negative = cytotoxic: at the top concentration. From the text:
U.S. Tox21 Program National Center for Advancing Translational Sciences [NCATS] NIH Chemical Genomics Center [NCGC] U.S. Environmental Protection Agency [EPA] National Institutes of Environmental Health Sciences [NIEHS] National Toxicology Program [NTP] U.S. Food and Drug Administration [FDA] Tox21 Assay Overview: Measure of cell viability is critical in the cell-base assay. Analysis of cell viability is necessary for the characterization of cell responses to cytotoxic drugs and environmental stress. A RealTime-Glo MT Cell Viability Assay to monitor cell viability in real time of continues cell culture during 40 hours of compound treatment was used to screen Tox21 10K library compounds in HepG2 cells. The RealTime-Glo MT Cell Viability Assay is a nonlytic, homogeneous, bioluminescent method to measure cell viability in real time using a simple, plate-based method. The assay involves adding NanoLuc luciferase and a cell-permeant prosubstrate to cells in culture. Viable cells reduce the proprietary prosubstrate to generate a substrate for NanoLuc luciferase. This substrate diffuses from cells into the surrounding culture medium, where it is rapidly used by the NanoLuc Enzyme to produce a luminescent signal. The signal correlates with the number of viable cells, making the assay well suited for cytotoxicity studies.
Tox21 Assay Protocol Summary: The mixture of HepG2 cell suspension and reagents were dispensed at 600cells/6 ul/well in 1536-well tissue culture treated black solid bottom plates using a Multidrop dispenser. After the assay plates were incubated at a 37 C/5% CO2 incubator for 5 hours, 23 nL of compounds dissolved in DMSO, positive and negative controls was transferred to the assay plate by a pintool work station. The plates were incubated at 37 C for 40 hours. The luminescence intensity were measured at 0h, 8h, 16h, 24h, 32h and 40h time points using ViewLux plate reader during compound treatment.
For the compound `CCC[CH2][Sn]([Cl])([CH2]CCC)[CH2]CCC`, the Potency was 1.23 µM (active) and 436 nM (active).

For the compound `Clc1ccc(C(Cl)(Cl)Cl)cc1`, the Potency result is “inactive”.

Consider `CCOC(=O)c1ccccc1N`, for which the Potency entry is “inactive”.

`CC(C)(c1ccc(OCC2CO2)cc1)c1ccc(OCC2CO2)cc1` (stereo not given): the Potency entry was “inactive”.

For the compound `C[N+](C)(C)CC(=O)[O-]`, the Potency result was “inactive”.

Consider `CN(C)c1nc(=O)n(C2CCCCC2)c(=O)n1C`, for which the Potency entry is “inactive”.

`Clc1cccc(Cl)c1`: the Potency entry is “inactive”.

Turning to `COc1ccc(CO)cc1`, the Potency entry is “inactive”.

Consider `O=C1C(Cl)=C(Cl)C(=O)c2ccccc21`, for which the Potency was 31 µM (active) and 12.3 µM (active).

In the case of `CC(C)COC(=O)c1ccccc1C(=O)OCC(C)C`, the Potency result is “inactive”.

Take `N#Cc1nn(-c2c(Cl)cc(C(F)(F)F)cc2Cl)c(N)c1S(=O)C(F)(F)F` (stereo not given): the “activity change, negative = cytotoxic” value is -9.47% [at 35.3 µM].

Consider `CCCCOC(=O)COC(=O)c1ccccc1C(=O)OCCCC`, for which the Potency result was “inactive”.

For the compound `COP(=S)(OC)Oc1ccc(Sc2ccc(OP(=S)(OC)OC)cc2)cc1`, the Potency result was “inactive”.

With `CC(C)(O)C#N`, the Potency result is “inactive”.

With `C=CC(=O)OCC(CC)(COC(=O)C=C)COC(=O)C=C`, the Potency was 25.2 µM (active) and 12.3 µM (active).

For the compound `CNC(=O)CSP(=S)(OC)OC`, the Potency result is “inactive”.

Regarding `CC(C)(O)C(=O)Nc1ccc([N+](=O)[O-])c(C(F)(F)F)c1`, the Potency entry was “inactive”.

For the compound `O=C1CCCO1`, the Potency entry was “inactive”.

On to `c1ccc(C2CO2)cc1` (stereo not given), for which the Potency entry was “inactive”.

With `Nc1ccc2ccccc2c1`, the Potency entry is “inactive”.

In the case of `N#Cc1c(Cl)c(Cl)c(Cl)c(C#N)c1Cl`, the Potency is 19.1 µM (active) and 3.89 µM (active).

`CCCCSP(=O)(SCCCC)SCCCC`: the Potency result is “inactive”.

Turning to `CCOP(=S)(OCC)OP(=S)(OCC)OCC`, the Potency result was “inactive”.

Regarding `Clc1ccccc1-c1nnc(-c2ccccc2Cl)nn1`, the Potency result was “inactive”.

With `O=C(O)CF`, the Potency entry was “inactive”.

Consider `CC(C)(c1ccccc1)c1ccc(O)cc1`, for which the “activity change, negative = cytotoxic” value was -14.6%.

With `O=C(O)c1nn(Cc2ccc(Cl)cc2Cl)c2ccccc12`, the Potency entry is “inactive”.

Turning to `ClCC(Cl)CCl`, the Potency result was “inactive”.

`NN=C(N)N`: the Potency entry was “inactive”.

As for `CCC/C=N/O`, the Potency result is “inactive”.

For `COP(=O)(NC(C)=O)SC` (stereo not given), the Potency result is “inactive”.

With `CC(O)CN(CC(C)O)CC(C)O` (stereo not given), the Potency result is “inactive”.

Consider `CC(C)=CC1C(C(=O)OCc2cccc(Oc3ccccc3)c2)C1(C)C` (stereo not given), for which the Potency result was “inactive”.

For the compound `COP(=S)(OC)SCn1nnc2ccccc2c1=O`, the Potency entry is “inactive”.

For `C=CC(Cl)CCl` (stereo not given), the Potency result is “inactive”.

For the compound `ClC(Cl)(Cl)c1ccccc1`, the Potency result was “inactive”.

For `CCCCCCCC[N+](C)(CCCCCCCC)CCCCCCCC`, the Potency was 9.75 µM (active) and 19.5 µM (active) and 8.71 µM (active).

`CCNc1nc(Cl)nc(NC(C)(C)C#N)n1`: the Potency entry was “inactive”.

Consider `O=[N+]([O-])/N=C1\NCCN1Cc1ccc(Cl)nc1`, for which the Potency result was “inactive”.

`O=C1Nc2ccc(Cl)cc2C(c2ccccc2)=NC1O` (stereo not given): the Potency entry was “inactive”.

(Values after PubChem BioAssay (Tox21).)
